Test [1] is described as follows: qHTS assay to identify small molecule agonists of the estrogen receptor alpha (ER-alpha) signaling pathway in the presence of an antagonist - cell viability counter screen (AID 1259386).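 Note: cells exposed to compounds for 22 h at 37 °C before the viability read; nearly all actives have a fitted effect of over 30% in size.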 Note: potency is the fitted concentration of half-maximal effect. In a few lines: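 VM7Luc4E2 cells (endogenous full-length ER-alpha, 4×ERE-luciferase) were held 5 days in phenol red-free medium with 10% charcoal-stripped FBS, plated, then given 10.0nM ICI-182,780 and compounds at 15 concentrations for 22hr at 37C; viability read by CellTiter-Fluor fluorescence.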

The target of test [2] is Progesterone receptor (Homo sapiens) (UniProt P06401). Nature of the test: qHTS assay to identify small molecule agonists of the progesterone receptor (PR) signaling pathway (AID 1346784; calls by dose curve; note: nearly all actives have a fitted effect of over 30% in size). The essentials: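 Beta-lactamase reporter read-out: after 16 hr compound treatment at 37C and a further 2 hr at room temperature with LiveBLAzer B/G FRET substrate, fluorescence was measured in PR-UAS-bla HEK 293T cells grown in 2% charcoal-stripped serum.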
In general terms: In qHTS, concentration-response curves come from the screen itself.

The target is the same in test [3]. Nature of the test: qHTS assay to identify small molecule antagonists of the progesterone receptor (PR) signaling pathway (AID 1346795; active = well fitted inhibition curve with a large enough effect in the signal ratio in the repeat runs, not every such curve was filed as active; the % refers to the signal ratio). In a few lines:
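Read-out is fluorescence from the LiveBLAzer B/G FRET substrate, cleaved by a UAS-controlled beta-lactamase in PR-UAS-bla HEK293T cells after 16 hr exposure to compound plus 1 nM promegestone (final), followed by 2 hr at room temperature.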

A short description of test [4]: qHTS assay to identify small molecule antagonists of the progesterone receptor (PR) signaling pathway - cell viability counter screen (AID 1346798).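 Note: HEK293T PR-UAS-bla cells stimulated with the agonist R5020; series mostly up to about 92 µM; nearly all actives have a fitted effect of over 50% in size.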 In a few lines:
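HEK293T PR-UAS-bla, 2% charcoal-stripped FBS; 4 hr pre-plate; cpd + R5020, 16 h 37C; LiveBLAzer read first; then CellTiter-Glo 30 min RT, luminescence.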

Test [5] is described as follows: qHTS assay to identify small molecule antagonists of the TGF-beta/Smad signaling pathway - cell viability counter screen (AID 1346824). Note: nearly all actives have a fitted effect of over 50% in size. In a few lines:
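SBE-bla HEK 293T cells, incubated overnight, then compound plus 0.25 ng/mL TGF-beta1 (stock added) for 5 hr at 37 C. Viability was read in the same wells by CellTiter-Glo luminescence after 30 min at room temperature.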

The nature of test [6]: qHTS assay to identify small molecule agonists of the TGF-beta/Smad signaling pathway - cell viability counter screen (AID 1346829). Note: top concentration of the series differs between compounds; nearly all actives have a fitted effect of over 45% in size. In a few lines: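 In parallel with the Smad reporter read, viability of HEK 293T cells stably carrying SBE-bla is quantified by ATP luminescence following 5 hr compound treatment.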
Test [7] can be described thus: qHTS assay to identify small molecule agonists of the TGF-beta/Smad signaling pathway (AID 1346859; active = well fitted activation curve with a large enough effect in the signal ratio in the repeat runs, not every such curve was filed as active; the % refers to the signal ratio; note: series mostly up to about 77 µM). In a few lines: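 SBE-bla HEK 293T, 4,000 cells/well, plated o/n; cpd in DMSO, 5 hr, 37 C/5% CO2; B/G FRET substrate 2 hr RT; ex 405, em 460/530 nm.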
Test [8] has as its target Thyrotropin-releasing hormone receptor (Homo sapiens) (UniProt P34981). Nature of the test: qHTS assay to identify small molecule antagonists of the thyrotropin-releasing hormone receptor (TRHR) signaling pathway (AID 1346877; active = well fitted inhibition curve with a large enough effect in the repeat runs, not every such curve was filed as active; note: series mostly up to about 51 µM). The essentials: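 TRHR-expressing HEK293 cells were seeded, cultured 18 h at 37 °C, then loaded with calcium dye for 2 h. Compounds were pre-incubated 5 min at room temperature before 1 nM TRH (final) was added, and kinetic fluorescence was recorded for 3 min.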

The target is the same in test [9]. Nature of the test: qHTS assay to identify small molecule agonists of the thyrotropin-releasing hormone receptor (TRHR) signaling pathway (AID 1346891; calls by dose curve; note: series mostly up to about 58 µM). The essentials: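 Intracellular calcium rise, read as fluorescence every second for 3 min, served as the agonist signal in dye-loaded HEK293 cells expressing TRHR; each compound ran at 15 concentrations in triplicate.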

Test [10] can be described thus: Human pregnane X receptor (PXR) small molecule agonists, qHTS cell viability counter screen (AID 1346977). Note: nearly all actives have a fitted effect of over 50% in size. Note: potency is the fitted concentration of half-maximal effect. In a few lines:
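PXR-Luc HepG2, 2,000 cells/well, 5% charcoal-stripped FBS; 5hr settle; cpd 24hr, 37C/5% CO2; CellTiter-Fluor at 23hr, read 1hr later (fluorescence).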

Test [11] can be described thus: Caspase-3/7 induction in CHO-K1 cells by small molecules, qHTS cell viability counter screen (AID 1346979). Note: nearly all actives have a fitted effect of over 35% in size. Note: potency is the fitted concentration of half-maximal effect. In a few lines: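 Cells (CHO-K1, wild type) are plated at 1,500 per well and incubated 5hr. Test compounds in DMSO are then pinned in, followed by 16hr at 37C and 5% CO2. Viability is read by CellTiter-Fluor fluorescence after 1hr.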
A short description of test [12]: Caspase-3/7 induction in CHO-K1 cells by small molecules, qHTS assay (AID 1346980). Note: nearly all actives have a fitted effect of over 15% in size. The essentials: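 Wild-type CHO-K1 cells exposed to compounds for 17hr at 37 C, 5% CO2. Caspase-3/7 activity then measured by Caspase-Glo 3/7 luminescence after 30min at room temperature.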
Test [13] in a line: Caspase-3/7 induction in HepG2 cells by small molecules, qHTS cell viability counter screen (AID 1346981). Note: nearly all actives have a fitted effect of over 30% in size. Note: potency is the fitted concentration of half-maximal effect. The essentials:
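Wild-type HepG2 cells (2,000/well) were allowed to settle for 5 hr at 37 C, 5% CO2, then dosed with compounds in DMSO by pin transfer. After 16 hr at 37 C, CellTiter-Fluor was added and fluorescence read 1 hr later.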

The target of test [14] is Nuclear receptor subfamily 1 group I member 2 (Homo sapiens) (UniProt O75469). Nature of the test: Human pregnane X receptor (PXR) small molecule agonists, qHTS assay (AID 1346982). Note: nearly all actives have a fitted effect of over 35% in size. Note: potency is the fitted concentration of half-maximal effect. The essentials: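 PXR-Luc HepG2 cells (CYP3A4 promoter-driven luciferase) were seeded in medium with 5% charcoal-stripped FBS, left 5 hr at 37 C, then exposed to compounds in DMSO for 24 hr. Luminescence was read after ONE-Glo addition.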

For test [15], the target named is Cytochrome P450 2D6 (Homo sapiens) (UniProt P10635). Nature of the test: Cytochrome P450 Family 2 Subfamily D Member 6 (CYP2D6) small molecule antagonists: luciferase reporter qHTS assay (AID 1671196). Note: nearly all actives have a fitted effect of over 50% in size. Note: potency is the fitted concentration of half-maximal effect. The essentials: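 CYP2D6 enzyme–substrate mix was held with compound for 10 min at room temperature, then NADPH regeneration solution was added and the reaction ran 1 h at room temperature. Luciferin product was detected by luminescence after 20 min with detection reagent.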
For orientation: A reporter such as luciferase makes a cellular process visible.

Test [16] can be described thus: Caspase-3/7 induction in HepG2 cells by small molecules, qHTS assay (AID 1346978). Note: nearly all actives have a fitted effect of over 15% in size. In a few lines:
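Wild-type HepG2 cells, 2,000/well, settled 5 hr at 37 C and 5% CO2, then compound-treated for 17 hr; caspase-3/7 activity read by luminescent Caspase-Glo 3/7 after 30 min at room temperature.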

Test [17] concerns the target Nuclear receptor subfamily 1 group I member 2 (Rattus norvegicus) (UniProt Q9R1A7). Nature of the test: Rat pregnane X receptor (rPXR) activation by small molecules, qHTS assay (AID 1346983). Note: nearly all actives have a fitted effect of over 20% in size. The settings on record: rPXR luciferase reporter cells, One-Glo luminescence, 24 h; stronger effect = higher value. The essentials: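 Cell-based rPXR activation assay: rPXR cells, 2,000 per well, rested 5hr at 37 C, then exposed to compounds in DMSO for 24 hr at 37 C. Luciferase activity read by One-Glo luminescence after 30 min at room temperature.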

The target in test [18] is Nuclear receptor subfamily 1 group I member 2 (Homo sapiens) (UniProt O75469). Nature of the test: CYP3A4 induction through human pregnane X receptor (PXR) by small molecules, qHTS assay (AID 1346984). Note: nearly all actives have a fitted effect of over 40% in size. The essentials:
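DPX-2 cells (HepG2 co-transfected with PXR and CYP3A4 promoter-luciferase) treated with compounds 24 h at 37C; luciferin-IPA CYP3A4 substrate 3uM final added for 3 h, then One-Glo; luminescence read. qHTS format.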

Test [19] has the same target. Nature of the test: Human pregnane X receptor (PXR) activation by small molecules, qHTS assay (AID 1346985). Note: nearly all actives have a fitted effect of over 40% in size. In a few lines:
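DPX-2 cells (HepG2 co-transfected with a PXR response element and a CYP3A4-promoter luciferase construct) were seeded at 2,000 per well, rested 5 hr at 37C, then exposed to DMSO-dissolved compounds for 24 hr. Activation was read as luciferase luminescence.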

The nature of test [20]: qHTS assay to identify small molecule agonists of the progesterone receptor (PR) signaling pathway - cell viability counter screen (AID 1346799; calls by dose curve; note: nearly all actives have a fitted effect of over 45% in size). In a few lines:
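Luminescence from CellTiter-Glo, added after the beta-lactamase FRET read in the same wells, gave cytotoxicity in PR-UAS-bla HEK293T cells treated with compounds for 16 hr at 37C.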

A number with no mark means an inactive call. Records with an inconclusive call do not appear. Calls of active or inactive are those of the source. Unless noted, calls come from the whole dose curve; as a rule, active = well fitted curve in the direction sought with a large enough effect in the repeat runs; inconclusive = weak or mixed curves; inactive = no such curve, though single readings can be large; an effect the other way counts as inactive or inconclusive.
% is set by controls: 0 for no effect and ±100 for the full control effect.

Chain of Cytochrome P450 2D6 (Homo sapiens) (P10635 whole entry, looked up): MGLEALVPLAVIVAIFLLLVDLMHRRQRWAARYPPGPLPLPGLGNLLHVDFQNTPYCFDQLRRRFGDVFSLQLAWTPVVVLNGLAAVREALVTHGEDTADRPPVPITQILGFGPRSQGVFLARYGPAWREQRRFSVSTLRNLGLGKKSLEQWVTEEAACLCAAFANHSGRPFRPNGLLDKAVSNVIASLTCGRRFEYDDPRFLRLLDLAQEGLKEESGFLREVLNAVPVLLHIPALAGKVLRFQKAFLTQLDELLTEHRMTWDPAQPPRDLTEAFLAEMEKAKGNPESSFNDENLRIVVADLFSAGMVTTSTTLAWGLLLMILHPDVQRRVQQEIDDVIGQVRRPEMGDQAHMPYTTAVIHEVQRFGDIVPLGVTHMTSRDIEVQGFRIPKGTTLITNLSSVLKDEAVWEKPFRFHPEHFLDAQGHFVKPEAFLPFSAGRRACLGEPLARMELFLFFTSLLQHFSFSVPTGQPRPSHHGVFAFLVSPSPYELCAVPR
Chain of Progesterone receptor (Homo sapiens) (P06401 whole entry, looked up): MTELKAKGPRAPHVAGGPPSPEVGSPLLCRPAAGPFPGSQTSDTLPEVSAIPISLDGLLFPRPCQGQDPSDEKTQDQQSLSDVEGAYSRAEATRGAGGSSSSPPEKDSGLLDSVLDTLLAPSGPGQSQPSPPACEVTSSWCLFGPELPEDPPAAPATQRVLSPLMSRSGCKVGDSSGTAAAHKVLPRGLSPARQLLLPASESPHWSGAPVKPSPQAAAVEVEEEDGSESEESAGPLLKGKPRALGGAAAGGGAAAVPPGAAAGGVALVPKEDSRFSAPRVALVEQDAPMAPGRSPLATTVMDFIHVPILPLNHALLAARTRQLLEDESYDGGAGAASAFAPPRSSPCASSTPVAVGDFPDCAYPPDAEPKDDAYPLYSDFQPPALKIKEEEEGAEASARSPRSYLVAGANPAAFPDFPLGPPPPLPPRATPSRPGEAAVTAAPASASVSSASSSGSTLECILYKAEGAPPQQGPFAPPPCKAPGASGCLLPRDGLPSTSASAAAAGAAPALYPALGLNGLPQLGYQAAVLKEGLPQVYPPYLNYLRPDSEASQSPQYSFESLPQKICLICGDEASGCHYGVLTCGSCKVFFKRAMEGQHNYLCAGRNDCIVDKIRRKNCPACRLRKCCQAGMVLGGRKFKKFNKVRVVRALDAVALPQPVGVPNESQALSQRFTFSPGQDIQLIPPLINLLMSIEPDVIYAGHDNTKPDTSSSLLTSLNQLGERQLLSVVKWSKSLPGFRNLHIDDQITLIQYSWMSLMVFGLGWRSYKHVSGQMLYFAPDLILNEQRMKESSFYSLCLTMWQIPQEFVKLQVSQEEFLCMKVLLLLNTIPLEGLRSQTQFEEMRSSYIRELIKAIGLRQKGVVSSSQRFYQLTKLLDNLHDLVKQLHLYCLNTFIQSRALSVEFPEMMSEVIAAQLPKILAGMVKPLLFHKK
Chain of Thyrotropin-releasing hormone receptor (Homo sapiens) (P34981 whole entry, looked up): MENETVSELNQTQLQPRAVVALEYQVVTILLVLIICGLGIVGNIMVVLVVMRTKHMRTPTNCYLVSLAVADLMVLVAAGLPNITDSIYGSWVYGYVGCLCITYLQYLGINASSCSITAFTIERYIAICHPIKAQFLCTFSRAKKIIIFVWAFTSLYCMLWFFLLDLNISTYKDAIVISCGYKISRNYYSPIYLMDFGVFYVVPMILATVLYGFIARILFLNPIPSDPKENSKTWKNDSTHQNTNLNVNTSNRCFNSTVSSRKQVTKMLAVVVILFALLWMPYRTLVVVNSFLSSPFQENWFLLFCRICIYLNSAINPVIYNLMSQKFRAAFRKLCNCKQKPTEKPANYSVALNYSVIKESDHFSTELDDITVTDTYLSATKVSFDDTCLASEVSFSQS
Chain of Nuclear receptor subfamily 1 group I member 2 (Homo sapiens) (O75469 whole entry, looked up): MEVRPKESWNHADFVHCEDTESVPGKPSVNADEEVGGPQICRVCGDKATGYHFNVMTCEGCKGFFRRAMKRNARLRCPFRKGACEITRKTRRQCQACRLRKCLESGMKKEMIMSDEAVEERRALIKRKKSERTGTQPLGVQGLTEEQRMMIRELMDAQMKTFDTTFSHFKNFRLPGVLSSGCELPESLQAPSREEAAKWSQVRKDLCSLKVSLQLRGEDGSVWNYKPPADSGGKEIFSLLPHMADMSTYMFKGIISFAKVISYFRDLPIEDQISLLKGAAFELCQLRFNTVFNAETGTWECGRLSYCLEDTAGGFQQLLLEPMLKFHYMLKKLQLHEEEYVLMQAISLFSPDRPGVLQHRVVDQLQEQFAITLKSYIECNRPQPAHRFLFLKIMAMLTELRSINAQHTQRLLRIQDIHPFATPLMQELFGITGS
Chain of Nuclear receptor subfamily 1 group I member 2 (Rattus norvegicus) (Q9R1A7 whole entry, looked up): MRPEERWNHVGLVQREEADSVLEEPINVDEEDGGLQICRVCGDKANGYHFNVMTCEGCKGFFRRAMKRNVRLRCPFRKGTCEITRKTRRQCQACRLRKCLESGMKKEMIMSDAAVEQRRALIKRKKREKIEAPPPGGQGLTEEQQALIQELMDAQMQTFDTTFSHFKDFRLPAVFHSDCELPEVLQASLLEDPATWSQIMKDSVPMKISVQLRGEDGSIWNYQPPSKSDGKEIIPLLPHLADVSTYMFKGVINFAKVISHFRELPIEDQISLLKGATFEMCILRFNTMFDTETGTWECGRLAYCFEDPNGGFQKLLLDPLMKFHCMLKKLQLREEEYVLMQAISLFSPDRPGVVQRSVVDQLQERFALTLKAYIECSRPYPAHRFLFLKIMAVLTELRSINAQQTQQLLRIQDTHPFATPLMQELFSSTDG

Take `Cc1ccc(C)cc1`: the Potency entry in test [1], in [2], in test [3], in test [4], in test [5] and in [6] was “inactive” each time. For the same compound, the Potency entry in test [7], in [8], in test [10], in [11], in test [12] and in test [13] was “inactive” in each case. Moreover, the Potency result in test [14] and in test [15] was “inactive” each time. Besides, the outcome in test [9] was inactive.

As to `CCC(CC)C(C)CCOC(C)=O` (stereo unspecified), the Potency entry in test [1], in test [2], in [3], in test [4], in test [6] and in [7] was “inactive” in each case. The Potency entry in test [8], in test [10], in test [16], in [11], in test [12] and in test [14] was “inactive” in each case. In addition, in test [15], the Potency entry is “inactive”. Further, the result in [9] was inactive.

In the case of `CN(C)C(=O)COC(=O)Cc1ccc(OC(=O)c2ccc(N=C(N)N)cc2)cc1`, the Potency entry in test [1], in test [2], in test [3], in test [4], in test [5] and in [6] was “inactive” in each case. The Potency result in [7], in test [8], in [10], in [16], in [11] and in test [14] was “inactive” each time. Moreover, the Potency result in test [18], in test [19] and in [15] was “inactive” throughout. Further, the compound was called inactive in test [9]. Besides, the max activation in test [17] was -2.55%.

On to `CCCCCCOC(=O)C(C)CC` (stereo unspecified), for which the Potency result in test [1], in test [2], in test [3], in test [20], in [5] and in test [6] was “inactive” each time. The Potency entry in [7], in test [8], in test [10], in test [16], in test [11] and in [12] was “inactive” each time. Moreover, the Potency result in [14] and in test [15] was “inactive” throughout. In addition, the compound was called inactive in test [9].

`C=CC(C)(CCC=C(C)C)OC=O` (stereo unspecified): the Potency result in [1], in test [2], in test [3], in test [4], in [5] and in test [6] was “inactive” each time. The Potency entry in test [7], in test [10], in [16], in test [11], in test [12] and in [14] was “inactive” each time. Moreover, the Potency entry in test [15] is “inactive”.

Consider `Cc1cc(-c2ccc(N=Nc3cc(S(=O)(=O)O)c4ccccc4c3N)c(C)c2)ccc1N=Nc1cc(S(=O)(=O)O)c2ccccc2c1N`, for which the Potency was 30.8 µM (active) in test [1], 54.8 µM (active) in test [11], 19.4 µM (active) in test [14] and 2.26 µM (active) in [15]. Moreover, the Potency result in [2], in test [3], in test [4], in test [5], in [6] and in [8] was “inactive” in each case. Besides, the Potency result in [16], in test [12] and in [13] was “inactive” in each case. Further, the call in test [9] was inactive.

For the compound `CC1(C)CC(O)CC(C)(C)N1`, the Potency entry in [1], in [2], in test [3], in test [4], in test [5] and in [6] was “inactive” each time. Further, the Potency entry in [7], in test [8], in test [10], in [16], in test [11] and in test [12] was “inactive” in each case. In addition, in test [15], the Potency result is “inactive”. The compound was called inactive in test [9]. Also, the Potency in [14] is 55.5 µM (active).

Regarding `CC(CCc1ccccc1)NCC(O)c1ccc(O)c(C(N)=O)c1` (stereo unspecified), the Potency in [1] was 27.3 µM (active); in test [10], 43.3 µM (active); in test [11] it was 43.3 µM (active); in test [13], 27.3 µM (active); in test [14], 17.2 µM (active); in test [15] it was 0.564 µM (active). Further, the Potency entry in test [2], in [3], in test [4], in [5], in test [6] and in [7] was “inactive” each time. For the same compound, the Potency entry in test [8], in test [12], in [18] and in test [19] was “inactive” each time. The compound was called inactive in [9]. In addition, the max activation in test [17] was -0.392%.

The record behind these values is PubChem BioAssay (Tox21).
